Shown are actives, neighbours in structure and some others; about 19% of the full set was active somewhere.
DT40 TDP1 no CPT = qHTS for Inhibitors of human tyrosyl-DNA phosphodiesterase 1 (TDP1): qHTS in cells in absence of CPT; DT40 Tdp1-/- hTDP1 cells, no CPT, ATP luminescence, 48 h; Potency, µM (titrated, usually from 46.2 µM), hits mostly inhibitors; 420,000 tested, 15% active; AID 686978, 2013; further: nearly all actives have a fitted effect of over 55% in size
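Chicken DT40 Tdp1-/- cells stably complemented with human TDP1 were seeded at 400 cells/well with DMSO in place of 20 nM camptothecin. After compound pinning, cells grew at least 48 hr at 37 °C; viability read by CellTiter-Glo luminescence.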
IL1B secr inh = inhibitors of inflammasome signaling (IL-1 beta secretion); THP-1 LPS/ATP IL-1B secretion, AlphaLISA, 16 h; active compounds read low; activity change, % at 57.5 µM; 360,000 tested, 4.7% active; AID 743279; in the data active means activity change below about -50%; inconclusive means mostly about -30% to -49%
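THP-1 cells pretreated 1 hr with compounds (up to 57.5 uM final), then stimulated with LPS (250 ng/mL final) plus ATP (1.25 mM final); secreted IL-1B measured by AlphaLISA after 16 hr, decreased signal indicating inhibition.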
DT40 TDP1 CPT = growth inhibition of DT40 Tdp1-/-;hTDP1 cells with camptothecin (screen for TDP1 inhibitors) | chicken DT40 Tdp1-/-;hTDP1 cells + 20 nM CPT, ATP luminescence, 48 h | Potency, µM (top dose mostly 46.2 µM), actives largely listed as inhibitors | 420,000 tested, 12% active; further: nearly all actives have a fitted effect of over 55% in size
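Cell growth measured by CellTiter-Glo luminescence after a minimum 48 h, 37 C compound exposure with 20 nM CPT in Tdp1-knockout DT40 cells stably expressing hTDP1, seeded 400/well; qHTS titration format.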
HepG2 viability = kills HepG2 cells in TGF-b inhibitor counter-screen; HepG2 CAGA-GFP viability, ATP luminescence, 18 h; Potency, µM (series often up to 46.1 µM), usual class: cytotoxic; 410,000 tested, 0.76% active; AID 588856
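CellTiter-Glo luminescence gave cytotoxicity after 18 hours at 37 degrees C. The cells were HepG2 CAGA-GFP in 1% FBS DMEM, stimulated with 500 pg/mL TGF-beta after compound addition. %Activity was normalised to no-cell wells (complete cell-killing) and DMSO (no toxicity), and curves were fitted and classified.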
TGFb SMAD3 inh = inhibitors of TGF-b signaling; HepG2 CAGA-GFP TGF-b/SMAD3 reporter, GFP fluorescence, 18 h; TGF-beta stimulated, 500 pg/mL final; Potency, µM (doses to about 46.1 µM), usual class: inhibitors; 410,000 tested, 1.2% active; further: nearly all actives have a fitted effect of over 65% in size
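Inhibition was scored as loss of TGF-beta-induced (500 pg/mL final, 18 hours, 37 degrees C) GFP in HEPG2 cells carrying a CAGA-GFP reporter, in DMEM with 1% FBS. Well GFP was summed per cell; Activity was normalised to unstimulated and stimulated DMSO wells, then concentration-response fitting.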
TDP1 block = inhibitors of human tyrosyl-DNA phosphodiesterase TDP1; Potency, µM (highest dose often 130 µM), hits mostly inhibitors; recombinant TDP1, AlphaScreen DNA substrate cleavage; 350,000 tested, 0.28% active; AID 485290; Q9NUW8; further: nearly all actives have a fitted effect of over 40% in size
Target sequence (Q9NUW8 whole entry, looked up): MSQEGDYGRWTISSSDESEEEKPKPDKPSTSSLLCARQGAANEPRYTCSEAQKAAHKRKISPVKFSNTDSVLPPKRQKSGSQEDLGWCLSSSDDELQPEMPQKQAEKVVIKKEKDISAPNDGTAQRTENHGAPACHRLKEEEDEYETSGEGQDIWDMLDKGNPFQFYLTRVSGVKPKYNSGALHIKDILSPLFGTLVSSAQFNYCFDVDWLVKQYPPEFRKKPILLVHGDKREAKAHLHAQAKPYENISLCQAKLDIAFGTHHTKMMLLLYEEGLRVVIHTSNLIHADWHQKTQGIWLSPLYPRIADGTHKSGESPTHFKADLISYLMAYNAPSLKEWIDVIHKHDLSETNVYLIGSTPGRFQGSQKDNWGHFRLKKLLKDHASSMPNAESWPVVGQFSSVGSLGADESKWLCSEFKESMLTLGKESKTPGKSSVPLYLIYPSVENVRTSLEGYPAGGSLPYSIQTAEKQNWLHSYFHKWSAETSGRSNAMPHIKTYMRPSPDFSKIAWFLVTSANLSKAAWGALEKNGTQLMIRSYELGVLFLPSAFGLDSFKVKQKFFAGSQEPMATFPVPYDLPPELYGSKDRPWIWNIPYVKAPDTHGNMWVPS
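Recombinant human Tdp1 (E. coli-expressed, 1 nM final) preincubated with compounds 15 min at room temperature, then 5'-biotin/3'-phosphotyrosine-FITC DNA substrate (15 nM final) added for 5 min. AlphaScreen beads (10 ug/ml final) added 10 min; cleavage lowers signal.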
Numbers stand for hits; i = inactive; ? = inconclusive; nt = not tested or not shown; [ ] = dose if it differs, or a comment. Unless noted, the call rests on the fitted dose curve; in most records, active means well fitted curve in the direction sought with a large enough effect; inconclusive means small, poorly fitted or top-dose-only effect, or another doubt; inactive means no such curve, though single readings can be large; an effect the other way counts as inactive or inconclusive.

SMILES | DT40 TDP1 no CPT | IL1B secr inh | DT40 TDP1 CPT | HepG2 viability | TGFb SMAD3 inh | TDP1 block
NCCOc1ccccc1-c1ccccc1 | ? | i | ? | i | i | i
CN=C1C=CC(=C(c2ccc(N(C)C)cc2)c2ccc(N(C)C)cc2)C=C1 | 0.211µM | nt | 0.211µM | nt | nt | nt
CCOC(=O)N1CCC(N2C(=O)c3ccc(C(=O)Nc4ccc(OC)c(OC)c4)cc3C2=O)CC1 | i | i | i | i | i | i
O=Cc1c(Sc2ccccn2)nc2ccccn2c1=O | ? | -86 | ? | i | i | i
Cc1ccc2c(CN3CCN(Cc4ccccc4)CC3)cc(=O)oc2c1C | 18.4µM | -74.5 | ? | i | i | nt
O=C(O)c1ccccc1S(=O)(=O)CC(=O)N1CCCCC1 | i | i | i | i | i | nt
COc1ccccc1CNC(=O)COc1ccc(S(=O)(=O)N2CCCC2)cc1 | ? | i | ? | i | i | nt
Cc1cc(N/N=C/c2ccccc2O)nc(-c2ccccc2O)n1 | ? | i | i | i | i | i
CC(C)COc1cccc(C(=O)N(CC(=O)Nc2ccccc2C(F)(F)F)Cc2ccco2)c1 | 18.4µM | i | ? | i | ? | i
Cn1c(SCC(=O)c2ccccc2)nnc1C1COc2ccccc2O1 (stereo not drawn) | ? | i | i | i | i | i
COc1ccc(C(=O)c2sc3nc(-c4ccccc4)ccc3c2N)cc1OC | 13µM | i | 16µM | i | i | i
CC(=O)c1cccc(Nc2nc(-c3sc(N)nc3C)cs2)c1 | 16µM | i | 12µM | i | i | i
O=C(N/N=C/C1=C(N2CCOCC2)C(=C\c2ccccc2)/CC1)Nc1ccccc1 | 8.2µM | i | 12µM | i | i | i
Cc1nc(N2CCOCC2)c2nc(-c3ccccc3)n(CCCN(C)C)c2n1 | nt | nt | nt | nt | nt | i
COc1ccc(NC(=O)C2Cc3c(-c4ccc(Cl)cc4)ccnc3O2)cc1OC (stereo not drawn) | 18µM | i | ? | i | i | nt
CCOC(=O)[C@]1(C(NC(=O)OC)c2cccc(C)c2)CCCC1=O (stereo partly drawn) | nt | nt | nt | nt | nt | i[21 µM]
Cc1nc([N+](=O)[O-])c(C(=O)OCc2ccccc2Br)n1C | ? | i | i | i | i | i
COc1ccccc1N1CCN(c2nc3ccc(C(=O)c4ccccc4)cc3n3c(C)nnc23)CC1 | i | nt | i | i | i | i
CSCCNC(=O)C1(C)CCN1C(=O)c1ccc(C(C)(C)C)cc1 (stereo not drawn) | 15µM | i | 18µM | i | i | nt
Clc1ccc(CSc2nc3ncccc3[nH]2)cc1 | ? | nt | ? | i | ? | i
CCC(C)NC(=O)c1ccc2c(c1)nc1n2CCCCC1 (stereo not drawn) | i | nt | i | i | i | i
Cn1cc(C(=O)NCc2ccccc2Cl)c(=O)c2cc(S(=O)(=O)N3CCCCCC3)ccc21 | ? | nt | ? | i | i | i
O=C(O)c1cc([N+](=O)[O-])c(Sc2nc3ccccc3[nH]2)c([N+](=O)[O-])c1 | i | i | i | i | i | nt
Cc1cccc2sc(N(CCCN(C)C)C(=O)c3cc4ccccc4oc3=O)nc12 | ? | i | 23µM | i | i | i
CCn1c2ccccc2c2cc(NC(=O)c3ccccc3[N+](=O)[O-])ccc21 | 23µM | i | 21µM | i | i | i
Fc1cccc(Cc2noc(CN3CCSCC3)n2)c1 | i | i | i | i | i | nt
O=C(O)CNC(=O)CNC(=O)CNC(=O)CSC(=O)c1ccccc1 | i | nt | i | nt | nt | nt
CCOc1ccccc1NC(=O)N(Cc1ccc(F)cc1)C1CCN(CC)CC1 | ? | nt | ? | i | nt | i
COc1ccc(Cl)cc1NC(=O)c1cc2ccc3ccc(C)[nH]c3c2n1 | 23µM | nt | ? | i | ? | i

Source: PubChem
